Experimental data taken from PubChem BioAssay AID602447 (National Center for Advancing Translational Sciences (NCATS), 2012).
Results filed as inconclusive are left out. Active and inactive are the calls of the source. The rule behind the calls is not given here.

Target: Beta-2 adrenergic receptor (Homo sapiens) (UniProt P07550)
Assay: qHTS for antagonists of the Thyroid Stimulation Hormone Receptor: Hit Validation with Beta-2 Adrenergic Receptor
Conditions: B2AR-expressing cells, cAMP HTRF, antagonist counterscreen; hits give high values
Excerpt: The thyroid-stimulating hormone receptor (TSHR) is a member of the 7 trans-membrane-spanning receptor (7TMR) family of cell surface receptors. TSHR-mediated hyperthyroidism is important in thyroid pathology. The development of small molecule antagonists of TSHR may lead to therapeutic approaches for TSHR-mediated hyperthyroidism caused by constitutively activating mutations or stimulating auto-antibodies associated with Graves' disease. Graves' disease is the leading cause of hyperthyroidism and is caused by autoantibodies that stimulate TSHR (TsAbs) causing thyroid growth and unregulated overproduction of thyroid hormones and existing treatments have liabilities (agranulocytosis). In addition, TSHRs are known to be expressed in multiple extrathyroidal tissues including bone, brain, kidney, testis, fat and cells of the immune system but the role of the TSHR in these tissues is not clear. Therefore, TSHR antagonists/inverse agonists could be used as probes of extrathyroidal TSHR function. Finally, TSHR inverse agonists, which are a subclass of antagonists that inhibit agonist-independent (or basal or constitutive) TSHR signaling, could be used to inhibit TSH-independent signaling in patients with recurrent or metastatic thyroid cancer who are receiving thyroid hormone to suppress TSH. In collaboration between scientist from the NCGC and the NIDDK, a miniaturized HTRF high-throughput screen was developed. It's a cell based assay, where an anti cAMP antibody contains a fluorescent cryptate tag (excitation 337 nm; emission 620 nm) and the acceptor is cAMP-d2 (excitation 620 nm; emission 665 nm). When antibody and cAMP-d2 interact and are excited by a 337 nm light, a FRET occurs resulting in emission at 665 nm. The assay is competition between cAMP-d2 and cAMP (from the cell lysate). The homogeneous protocol allows for one step dispense after stimulation that is automation friendly. This is a hit validation assay in a counterscreen using beta-2 adrenergic receptor, a closely related hormone receptor NIH Chemical Genomics Center [NCGC] NIH Molecular Libraries Probe Centers Network [MLPCN] Grant: MH090855 Assay Provider: Marvin Gershengorn, NIDDK
An anti cAMP antibody contains a fluorescent cryptate tag (excitation 337 nm; emission 620 nm) and the acceptor is cAMP-d2 (excitation 620 nm; emission 665 nm). When antibody and cAMP-d2 interact and are excited by a 337 nm light, a FRET occurs resulting in emission at 665 nm. The assay is competition between cAMP-d2 and cAMP (from the cell lysate). The homogeneous protocol allows for one step dispense after stimulation that is automation friendly.

Chain of Beta-2 adrenergic receptor (Homo sapiens) (P07550 whole entry, looked up): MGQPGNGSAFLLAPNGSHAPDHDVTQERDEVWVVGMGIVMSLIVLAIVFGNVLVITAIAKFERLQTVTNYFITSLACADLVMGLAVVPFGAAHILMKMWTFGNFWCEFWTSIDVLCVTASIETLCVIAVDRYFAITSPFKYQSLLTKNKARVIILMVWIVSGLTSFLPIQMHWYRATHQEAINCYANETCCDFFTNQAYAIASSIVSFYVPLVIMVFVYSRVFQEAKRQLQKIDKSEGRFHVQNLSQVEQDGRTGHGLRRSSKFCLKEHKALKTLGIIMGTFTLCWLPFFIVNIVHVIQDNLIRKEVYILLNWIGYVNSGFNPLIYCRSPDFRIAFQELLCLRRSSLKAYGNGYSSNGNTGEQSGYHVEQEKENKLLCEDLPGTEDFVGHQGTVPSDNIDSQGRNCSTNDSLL

| Structure (SMILES) | max inhibition |
| --- | --- |
| O=C(Nc1nc(-c2ccccc2)cs1)c1ccccc1NS(=O)(=O)c1ccc(F)cc1 | 96% (active) |
| COc1ccc(OCC(=O)NC(=S)Nc2ccc(N3CCOCC3)c(Cl)c2)cc1 | 89.7% (active) |
| Cc1ccc(-n2[nH]c(C)c(/C=N/Nc3ccc([N+](=O)[O-])cc3[N+](=O)[O-])c2=O)cc1C | 88.7% (active) |
| O=C(COc1cccc2ccccc12)Nc1ccc(Cl)cc1C(=O)O | 85.8% (active) |
| O=C1NC(=S)S/C1=C\c1ccc(SCc2ccccc2)o1 | 92.6% (active) |
| O=S(=O)(Nc1cc(Cl)ccc1-n1cncn1)c1cc(Br)ccc1Br | 72.6% (active) |
| Oc1c(Cl)cc(Cl)c(Cl)c1Cc1c(O)c(Cl)cc(Cl)c1Cl | 96.4% (active) |
| CCn1nc([N+](=O)[O-])c(C(C#N)c2nc3cc(C(F)(F)F)ccc3s2)c(Cl)c1=O (centres undefined) | 94.3% (active) |
| O=C1/C(=C\c2cc([N+](=O)[O-])ccc2O)SC(=S)N1Cc1ccc(Cl)cc1 | 90.7% (active) |
| COc1ccc(-c2csc(/C(C#N)=C\c3ccc(O)c([N+](=O)[O-])c3)n2)cc1OC | 94.4% (active) |
| O=C(Nc1ccc(Oc2ccc(Cl)cc2)c(Cl)c1)c1cc(I)cc(I)c1O | 91.3% (active) |
| CCSC1=NSC2=NC(=O)/C(=C\c3coc4ccccc4c3=O)C(=N)N12 | 96.6% (active) |
| O=c1cc(C(F)(F)F)[nH]c2c(C(F)(F)F)cccc12 | 88.6% (active) |
| CC(=O)Oc1c(C)cc(Cl)cc1C(=O)Nc1ccc([N+](=O)[O-])cc1Cl | 82.9% (active) |
